Assay results: PubChem BioAssay (NCI)
“And” between values parts separate entries of the source, which are not always exact repeats. Equal entries are not always repeated. The panel holds about 79,000 compounds, 15% with a hit somewhere; the sample as a whole holds those more often. The source holds several records for some structures; these can differ, active in one and inactive in another. The source made the active and inactive calls. No stated cut-off is given here; in the data, active means growth inhibition above about 70%; inactive means the rest.

Experiments:
[1] = NCI Yeast Anticancer Drug Screen. Data for the wt1 strain (AID 149);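 further: 0% = growth of vehicle-treated wt1 cultures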; conditions: S. cerevisiae wt1 strain (SPY 50644) growth inhibition, stronger effect = higher value
Outline: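 Readout: yeast growth inhibition, normalised to vehicle controls, in the wt1 strain exposed to test compounds.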

[2] = NCI Yeast Anticancer Drug Screen. Data for the rad50EPP+ strain (AID 151);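 further: 0% = growth of vehicle-treated control cultures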; conditions: S. cerevisiae rad50 mutant strain, stronger effect = higher value
Outline: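 One strain with a rad50 alteration (rad50EPP+) was compound-treated, its growth then compared to that of vehicle controls.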

[3] = NCI Yeast Anticancer Drug Screen. Data for the rad50 strain (AID 155);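 further: 0% = growth of vehicle-only cultures of the same strain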; conditions: S. cerevisiae rad50 strain growth inhibition, stronger effect = higher value
Outline: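 Compounds were tested on a yeast strain with an engineered DNA damage repair alteration; the reported value is growth inhibition normalised to vehicle treatment.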

[4] = NCI Yeast Anticancer Drug Screen. Data for the mec2-1 strain (AID 157); conditions: S. cerevisiae mec2-1 strain, stronger effect = higher value
Outline: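 Test agents were screened against the mec2-1 yeast strain, with defined DNA repair or cell cycle alteration. Growth was scored as inhibition against vehicle-only controls.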

[5] = NCI Yeast Anticancer Drug Screen. Data for the rad14 strain (AID 159);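 further: 0% = growth of vehicle-treated control cultures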; conditions: S. cerevisiae rad14 strain growth inhibition, stronger effect = higher value
Outline: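 Compound-treated yeast with a defined DNA-repair lesion; growth inhibition normalised to vehicle-treated cultures.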

[6] = NCI Yeast Anticancer Drug Screen. Data for the sgs1 mgt1 strain (AID 161);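 further: 0% = growth of cultures given vehicle only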; conditions: S. cerevisiae sgs1 mgt1 strain, stronger effect = higher value
Outline: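 Test agents were incubated with a DNA-repair-mutant yeast strain. Growth was then read and compared against vehicle-treated controls.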

[7] = NCI Yeast Anticancer Drug Screen. Data for the CLN2oe strain (AID 163);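 further: 0% = growth of vehicle-only control cultures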; conditions: S. cerevisiae CLN2oe strain, stronger effect = higher value
Outline: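 Here, growth inhibition in a cell-cycle-altered yeast strain after compound exposure was quantified against vehicle control growth.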

[8] = NCI Yeast Anticancer Drug Screen. Data for the cln2 rad14 strain (AID 165);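 further: 0% = growth equal to vehicle treated cultures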; conditions: S. cerevisiae cln2 rad14 strain, stronger effect = higher value
Outline: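 Growth of compound-exposed yeast (cln2 rad14 genotype) measured and expressed as inhibition relative to vehicle.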

[9] = NCI Yeast Anticancer Drug Screen. Data for the bub3 strain (AID 167); conditions: S. cerevisiae bub3 mutant strain, stronger effect = higher value
Outline: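 Growth of a checkpoint-deficient yeast mutant is measured after compound exposure. Values represent inhibition relative to vehicle.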

[10] = NCI Yeast Anticancer Drug Screen. Data for the wt2 strain (AID 169);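 further: 0% = growth of vehicle-treated yeast cultures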; conditions: S. cerevisiae wt2 strain growth inhibition, stronger effect = higher value
Outline: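 Genetically defined yeast strains from a DNA-repair/cell-cycle panel were used. Compound-exposed yeast growth was measured, and the inhibition was calculated relative to vehicle treatment.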

[11] = NCI Yeast Anticancer Drug Screen. Data for the mlh1 strain (AID 171);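 further: 0% = growth of vehicle-treated control cultures of the same strain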; conditions: S. cerevisiae mlh1 strain growth inhibition, stronger effect = higher value
Outline: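 Here the genetically defined yeast mutant is grown with each compound, and the extent to which its growth falls below that of vehicle-exposed cells is reported.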

[12] = NCI Yeast Anticancer Drug Screen. Data for the sgs1 strain (AID 173);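 further: 0% = growth of vehicle-only control cultures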; conditions: S. cerevisiae sgs1 mutant, stronger effect = higher value
Outline: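 Relative growth inhibition, referenced to vehicle, was determined in a yeast strain with a defined alteration affecting DNA damage repair or cell cycle control after compound exposure.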

[13] = NCI Yeast Anticancer Drug Screen. Data for the mlh1 rad18 strain (AID 175); conditions: S. cerevisiae mlh1 rad18 strain growth inhibition, stronger effect = higher value
Outline: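 In this whole-cell yeast screen, a strain with altered DNA damage repair is challenged with compound, and its growth is measured against matched vehicle-treated controls.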

[14] = NCI Yeast Anticancer Drug Screen. Data for the rad18 strain (AID 177); conditions: S. cerevisiae rad18 mutant growth inhibition, stronger effect = higher value
Outline: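 Screen uses a yeast strain with a defined lesion in DNA damage repair; compound effect is read as loss of growth compared to untreated vehicle cultures.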

[15] = at 5.0 µM (retest, dose inferred, filed as 0.5)
[16] = at 50.0 µM (retest, dose inferred, filed as 5.0)

Measured: growth inhibition

CNCC(O)c1ccc(O)c(O)c1.[Pt].c1ccc([PH+](c2ccccc2)c2ccccc2)cc1.c1ccc([PH+](c2ccccc2)c2ccccc2)cc1
inactive: [1]; at 1.2 µM -1% | [1]; at 3.7 µM -2% | [1]; at 11.0 µM -2% | [1]; at 33.0 µM 8% | [1]; at 100.0 µM 53% | [2]; at 1.2 µM 2% | [2]; at 3.7 µM -3% | [2]; at 11.0 µM -21% | [2]; at 33.0 µM 11% | [3]; at 1.2 µM -1% | [3]; at 3.7 µM -3% | [3]; [15] -8% | [3]; at 11.0 µM -1% | [4]; at 1.2 µM 3% | [4]; at 3.7 µM 6% | [4]; [15] -8% | [4]; at 11.0 µM 4% | [4]; at 33.0 µM 65% | [5]; at 1.2 µM -1% | [5]; at 3.7 µM -3% | [5]; at 11.0 µM 4% | [6]; [15] -2% | [6]; [16] -7% | [7]; at 1.2 µM 0% | [7]; at 3.7 µM -8% | [7]; at 11.0 µM 3% | [8]; [15] 17% | [9]; at 1.2 µM 0% | [9]; at 3.7 µM 1% | [9]; [15] -18% | [9]; at 11.0 µM -3% | [10]; at 1.2 µM -2% | [10]; at 3.7 µM -2% | [10]; at 11.0 µM 8% | [11]; at 1.2 µM -3% | [11]; at 3.7 µM -1% | [11]; at 11.0 µM 8% | [12]; at 1.2 µM 2% | [12]; at 3.7 µM 4% | [12]; at 11.0 µM 15% | [13]; [15] 13% | [14]; at 1.2 µM 0% | [14]; at 3.7 µM 2% | [14]; at 11.0 µM 19%
active: [2]; at 100.0 µM 93% | [3]; at 33.0 µM 96% | [3]; [16] 99% | [3]; at 50.0 µM 99% | [3]; at 100.0 µM 96% | [4]; [16] 99% | [4]; at 50.0 µM 98.8% | [4]; at 100.0 µM 97% | [5]; at 33.0 µM 98% | [5]; at 100.0 µM 96% | [6]; at 50.0 µM 99.1% | [7]; at 33.0 µM 93% | [7]; at 100.0 µM 96% | [8]; [16] 99% | [8]; at 50.0 µM 98.8% | [9]; at 33.0 µM 75% | [9]; [16] 99% | [9]; at 50.0 µM 98.8% | [9]; at 100.0 µM 96% | [10]; at 33.0 µM 98% | [10]; at 100.0 µM 98% | [11]; at 33.0 µM 91% | [11]; at 100.0 µM 97% | [12]; at 33.0 µM 86% | [12]; at 100.0 µM 97% | [13]; [16] 99% | [13]; at 50.0 µM 99% | [14]; at 33.0 µM 80% | [14]; at 100.0 µM 96%

BrCC[N+]12CC[N+](CCBr)(CC1)C2
inactive: [1]; at 1.2 µM 1% | [1]; at 3.7 µM 6% | [1]; at 11.0 µM 14% | [2]; at 1.2 µM 9% | [2]; at 3.7 µM 14% | [2]; at 11.0 µM 12% | [3]; at 1.2 µM 14% | [3]; at 3.7 µM 20% | [3]; [15] 40% and 27% | [3]; at 11.0 µM 55% | [4]; at 1.2 µM -4% | [4]; at 3.7 µM 5% | [4]; [15] 43% and 1% | [4]; at 11.0 µM 29% | [5]; at 1.2 µM -13% | [5]; at 3.7 µM -16% | [5]; at 11.0 µM 56% | [6]; [15] 46% and -15% | [7]; at 1.2 µM 1% | [7]; at 3.7 µM -9% | [7]; at 11.0 µM 2% | [8]; [15] 35% and 23% | [9]; at 1.2 µM -5% | [9]; at 3.7 µM -1% | [9]; [15] 34% and -12% | [9]; at 11.0 µM 36% | [10]; at 1.2 µM -33% | [10]; at 3.7 µM -18% | [10]; at 11.0 µM 4% | [11]; at 1.2 µM 12% | [11]; at 3.7 µM -2% | [11]; at 11.0 µM 42% | [12]; at 1.2 µM -17% | [12]; at 3.7 µM 15% | [12]; at 11.0 µM 5% | [13]; [15] 64% and 42% | [14]; at 1.2 µM 10% | [14]; at 3.7 µM 25% | [14]; at 11.0 µM 53%
active: [1]; at 33.0 µM 82% | [1]; at 100.0 µM 94% | [2]; at 33.0 µM 81% | [2]; at 100.0 µM 92% | [3]; at 33.0 µM 87% | [3]; [16] 94% and 89% | [3]; at 50.0 µM 86.7% and 86.5% | [3]; at 100.0 µM 93% | [4]; at 33.0 µM 87% | [4]; [16] 98% and 94% | [4]; at 50.0 µM 92.2% and 89.9% | [4]; at 100.0 µM 95% | [5]; at 33.0 µM 93% | [5]; at 100.0 µM 94% | [6]; [16] 90% and 93% | [6]; at 50.0 µM 89.2% | [7]; at 33.0 µM 78% | [7]; at 100.0 µM 89% | [8]; at 50.0 µM 84.9% and 85.5% | [9]; at 33.0 µM 89% | [9]; [16] 92% and 95% | [9]; at 50.0 µM 86.7% and 87% | [9]; at 100.0 µM 95% | [10]; at 33.0 µM 86% | [10]; at 100.0 µM 95% | [11]; at 33.0 µM 88% | [11]; at 100.0 µM 96% | [12]; at 33.0 µM 77% | [12]; at 100.0 µM 89% | [13]; [16] 95% and 90% | [13]; at 50.0 µM 90.6% and 86.9% | [14]; at 33.0 µM 89% | [14]; at 100.0 µM 95%
92% (active) and 65% (inactive): [8]; [16]
